Inconclusive results are not listed. Activity calls are given as the source filed them. Unless noted, calls come from the whole dose curve; as a rule, active = well fitted curve in either direction with a large enough effect (not every such curve was filed as active); inconclusive = small, poorly fitted or top-dose-only effect, or another doubt; inactive = flat fitted curve, though single readings scatter.
Key:
[1] = target: Lysosomal acid glucosylceramidase (Homo sapiens) (UniProt P04062); assay: Glucocerebrosidase-p2 (AID 348; in the data active = potency below about 10 µM; note: potency is the fitted concentration of half-maximal effect); conditions: purified GBA, blue fluorogenic substrate, 40 min
Sequence of Lysosomal acid glucosylceramidase (Homo sapiens) (P04062 whole entry, looked up): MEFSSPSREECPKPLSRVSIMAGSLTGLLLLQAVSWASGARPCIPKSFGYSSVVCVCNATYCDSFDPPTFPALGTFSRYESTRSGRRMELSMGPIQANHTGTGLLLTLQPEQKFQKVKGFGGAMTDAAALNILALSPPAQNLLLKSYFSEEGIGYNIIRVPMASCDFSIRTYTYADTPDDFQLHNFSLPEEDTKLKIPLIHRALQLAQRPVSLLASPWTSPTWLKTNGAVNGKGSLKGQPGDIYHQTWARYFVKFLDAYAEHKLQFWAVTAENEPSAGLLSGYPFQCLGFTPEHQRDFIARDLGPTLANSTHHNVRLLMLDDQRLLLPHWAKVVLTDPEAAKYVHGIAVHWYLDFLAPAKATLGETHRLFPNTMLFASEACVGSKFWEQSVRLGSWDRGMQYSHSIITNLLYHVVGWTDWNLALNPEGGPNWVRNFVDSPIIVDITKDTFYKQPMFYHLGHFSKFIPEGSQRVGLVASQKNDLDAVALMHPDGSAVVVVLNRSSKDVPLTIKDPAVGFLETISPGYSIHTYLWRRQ
How it was run: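 Compounds titrated from 0.6 nM upwards against 0.2 nM enzyme in pH 5.9 citric acid/KH2PO4, taurocholate, tween-20; blue fluorogenic substrate 80 uM, 40 min room temperature, stopped and read Ex 365/Em 440 for AC50.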

[2] = AP1 Signaling Pathway (AID 357); conditions: ME-180 AP-1-bla reporter, EGF-induced, beta-lactamase ratio, 5 h; at 7.69 µM (top of the series) unless noted; note: % is set by controls: 0 for no effect and ±100 for the full control effect
How it was run: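 Modulation of EGF-driven AP-1 transcription was assessed with a beta-lactamase reporter in ME-180 cells. Compound and EC50 EGF were co-incubated 5 hours at 37 °C before 2.5-hour CCF4 loading at room temperature and dual-emission reading.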

[3] = target: Cytochrome P450 1A2 (Homo sapiens) (UniProt P05177); assay: p450-cyp1a2 (AID 410; calls by dose curve; note: potency is the fitted concentration of half-maximal effect;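 for activity change, negative = inhibition: -100% = full effect of reference inhibitor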); conditions: recombinant CYP1A2, luciferin-ME demethylation, luminescence; series mostly up to 57 µM
Sequence of Cytochrome P450 1A2 (Homo sapiens) (P05177 whole entry, looked up): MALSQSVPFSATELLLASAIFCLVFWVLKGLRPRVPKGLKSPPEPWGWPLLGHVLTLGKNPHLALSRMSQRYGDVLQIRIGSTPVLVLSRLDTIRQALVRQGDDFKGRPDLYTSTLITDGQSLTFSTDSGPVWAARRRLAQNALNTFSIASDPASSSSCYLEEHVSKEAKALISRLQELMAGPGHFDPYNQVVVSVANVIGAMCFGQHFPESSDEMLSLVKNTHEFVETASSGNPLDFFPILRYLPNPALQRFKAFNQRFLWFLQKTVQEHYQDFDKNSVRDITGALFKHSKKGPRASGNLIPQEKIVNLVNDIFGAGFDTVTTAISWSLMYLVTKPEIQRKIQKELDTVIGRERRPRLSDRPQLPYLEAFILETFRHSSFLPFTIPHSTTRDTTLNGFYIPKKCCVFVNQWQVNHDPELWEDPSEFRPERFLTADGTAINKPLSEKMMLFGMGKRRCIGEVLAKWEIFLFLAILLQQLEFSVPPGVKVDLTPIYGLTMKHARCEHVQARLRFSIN
How it was run: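 Human CYP1A2 (20nM) demethylated Luciferin-ME at its Km (100uM) in 100mM KPO4. After 10 min compound preincubation, NADPH regeneration ran the reaction 60 min at room temperature. Luciferin was read by luminescence, normalized to 57 uM furafylline.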

[4] = NFAT Signaling Pathway (AID 444); conditions: Jurkat NFAT-bla M1, carbachol, beta-lactamase ratio, 5 h; at 7.69 µM (top of the series) unless noted;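 note: carbachol stimulus at about its EC50 of 1 µM final; % is set by controls: 0 for no effect and ±100 for the full control effect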
How it was run: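 Jurkat cells carrying an NFAT-driven β-lactamase reporter and co-transfected muscarinic M1 receptor were treated with compound plus carbachol (1 uM final, an EC50 level) for 5 h at 37 °C. CCF4 loading followed for 1 h at RT; 460/530 nm ratio gave %activity.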

[5] = Stat Signaling Pathway (AID 446); conditions: ME-180 SIE beta-lactamase reporter, IL-6 stimulated, 5 h; at 7.69 µM (top of the series) unless noted;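 note: ME-180 cervical cancer cells given 40 pM IL-6 alongside compound; SIE-controlled beta-lactamase reporter measured as 460/530 nm FRET emission ratio; % is set by controls: 0 for no effect and ±100 for the full control effect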
How it was run: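 ME-180 SIE-bla cells; overnight plating; cpd + IL-6 40 pM, 5 h, 37 C; LiveBLAzer 2.5 h RT; 460/530 nm emission ratio. Normalized to 300 pM IL-6 and 125 nM JAK inhibitor controls.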

[6] = target: Glucocorticoid receptor (Homo sapiens) (UniProt P04150); assay: GR-GFP Redistribution (AID 450;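 active = compounds whose dose series gives a full or clear partial fitted curve of increased nuclear translocation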; note: potency is the fitted concentration of half-maximal effect); conditions: U2OS GR-GFP nuclear translocation, laser cytometry, 2 h
Sequence of Glucocorticoid receptor (Homo sapiens) (P04150 whole entry, looked up, the tested form may be a part): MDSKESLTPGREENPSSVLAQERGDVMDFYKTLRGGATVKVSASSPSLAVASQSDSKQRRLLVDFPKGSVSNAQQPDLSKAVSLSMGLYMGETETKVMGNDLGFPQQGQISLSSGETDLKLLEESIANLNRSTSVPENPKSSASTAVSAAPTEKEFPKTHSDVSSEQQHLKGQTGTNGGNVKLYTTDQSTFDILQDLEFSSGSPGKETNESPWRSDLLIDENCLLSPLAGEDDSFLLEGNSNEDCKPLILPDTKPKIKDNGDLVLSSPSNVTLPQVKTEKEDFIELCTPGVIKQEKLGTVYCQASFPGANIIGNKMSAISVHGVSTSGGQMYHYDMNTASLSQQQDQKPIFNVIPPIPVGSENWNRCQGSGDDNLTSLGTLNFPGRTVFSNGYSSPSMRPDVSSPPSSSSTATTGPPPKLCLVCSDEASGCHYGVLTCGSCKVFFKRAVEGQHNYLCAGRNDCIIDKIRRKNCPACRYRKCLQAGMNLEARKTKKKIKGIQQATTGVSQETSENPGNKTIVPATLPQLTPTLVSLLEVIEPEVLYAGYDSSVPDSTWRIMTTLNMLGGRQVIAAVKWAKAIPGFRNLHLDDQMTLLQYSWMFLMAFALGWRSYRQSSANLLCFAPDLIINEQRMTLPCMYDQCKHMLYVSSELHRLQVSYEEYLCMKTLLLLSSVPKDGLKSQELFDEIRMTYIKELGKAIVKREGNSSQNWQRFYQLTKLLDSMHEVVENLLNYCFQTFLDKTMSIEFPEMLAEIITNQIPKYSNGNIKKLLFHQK

[7] = target: Glucocorticoid receptor (Homo sapiens) (UniProt P04150); assay: GR-EFC Redistribution (AID 451; calls by dose curve; note: potency is the fitted concentration of half-maximal effect); conditions: CHO-K1 GR-EFC translocation, beta-gal luminescence, 2 h
How it was run: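 CHO-K1 cells stably expressing nuclear-localized β-gal enzyme acceptor and GR fused C-terminally to the enzyme donor fragment; ligand-driven nuclear translocation restores β-gal by complementation. Compounds titrated up to 46 uM final, 2 h at 37 °C; luminescence read.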

[8] = target: Cytochrome P450 3A4 (Homo sapiens) (UniProt P08684); assay: qHTS Assay for Inhibitors and Substrates of Cytochrome P450 3A4 (AID 884; active = well fitted curve in the direction sought with a large enough effect; an effect the other way counts as inactive or inconclusive; note: potency is the fitted concentration of half-maximal effect; nearly all actives have a fitted effect of over 50% in size); conditions: recombinant CYP3A4, Luciferin-PPXE luminescence; series mostly up to 57.1 µM
Sequence of Cytochrome P450 3A4 (Homo sapiens) (P08684 whole entry, looked up): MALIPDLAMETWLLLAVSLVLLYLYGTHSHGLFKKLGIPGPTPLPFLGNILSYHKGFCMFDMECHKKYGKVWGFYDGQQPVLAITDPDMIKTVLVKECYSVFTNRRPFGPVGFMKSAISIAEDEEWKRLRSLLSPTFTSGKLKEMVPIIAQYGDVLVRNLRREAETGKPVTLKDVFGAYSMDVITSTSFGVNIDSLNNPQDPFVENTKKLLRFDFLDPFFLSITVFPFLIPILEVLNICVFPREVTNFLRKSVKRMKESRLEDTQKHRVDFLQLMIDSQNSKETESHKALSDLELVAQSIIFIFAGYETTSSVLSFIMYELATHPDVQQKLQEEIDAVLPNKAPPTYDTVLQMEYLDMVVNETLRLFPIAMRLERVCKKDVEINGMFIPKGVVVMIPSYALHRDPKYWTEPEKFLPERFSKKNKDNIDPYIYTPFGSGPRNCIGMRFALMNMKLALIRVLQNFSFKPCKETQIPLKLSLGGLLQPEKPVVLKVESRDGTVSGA
How it was run: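 20 nM human CYP3A4 with 25 uM Luciferin-PPXE (at KM) in 200 mM KPO4, preincubated 10 min with compound; NADPH regeneration started a 60 min RT reaction. Luciferin detected by luminescence, normalized to 57 uM ketoconazole as full inhibition.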

[9] = target: Cytochrome P450 3A4 (Homo sapiens) (UniProt P08684); assay: qHTS Assay for Activators of Cytochrome P450 3A4 (AID 885; active = well fitted curve in the direction sought with a large enough effect; an effect the other way counts as inactive or inconclusive; note: nearly all actives have a fitted effect of over 65% in size); conditions: recombinant CYP3A4, Luciferin-PPXE luminescence, 60 min; series mostly up to 57.1 µM
How it was run: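 20nM CYP3A4 + 25uM Luciferin-PPXE (=KM), 200mM KPO4; cpd 10 min RT; NADPH regen, 60 min RT; stop w/ detection buffer, 20 min; luminescence. Normalized to 57 uM ketoconazole.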

[10] = target: Cytochrome P450 2C19 (Homo sapiens) (UniProt P33261); assay: qHTS Assay for Inhibitors and Substrates of Cytochrome P450 2C19 (AID 899; active = well fitted curve in the direction sought with a large enough effect; an effect the other way counts as inactive or inconclusive; note: potency is the fitted concentration of half-maximal effect; nearly all actives have a fitted effect of over 60% in size); conditions: recombinant CYP2C19, luciferin-H EGE luminescence; series mostly up to 57.1 µM
Sequence of Cytochrome P450 2C19 (Homo sapiens) (P33261 whole entry, looked up): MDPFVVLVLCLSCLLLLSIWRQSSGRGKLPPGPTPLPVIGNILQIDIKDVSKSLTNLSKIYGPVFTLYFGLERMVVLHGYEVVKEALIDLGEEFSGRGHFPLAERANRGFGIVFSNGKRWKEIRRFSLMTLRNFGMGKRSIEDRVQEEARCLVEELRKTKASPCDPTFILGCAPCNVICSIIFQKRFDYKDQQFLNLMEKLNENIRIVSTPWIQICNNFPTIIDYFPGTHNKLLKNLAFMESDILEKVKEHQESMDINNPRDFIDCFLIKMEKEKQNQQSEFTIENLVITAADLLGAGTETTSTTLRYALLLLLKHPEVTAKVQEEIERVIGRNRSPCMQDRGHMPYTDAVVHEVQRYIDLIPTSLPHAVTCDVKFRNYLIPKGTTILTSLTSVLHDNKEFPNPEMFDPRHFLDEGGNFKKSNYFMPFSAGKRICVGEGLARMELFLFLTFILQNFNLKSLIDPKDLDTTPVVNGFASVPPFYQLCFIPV
How it was run: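 Human CYP2C19 (5nM) with Luciferin-H EGE at 10uM (its KM) in 50mM KPO4 was preincubated with compound for 10 min at 37C. NADPH regeneration started a 60 min 37C reaction. Luciferin was read by luminescence, normalized to 57uM ketoconazole.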

[11] = Confirmation and Secondary Assay for Modulators of Hemoglobin Beta Chain Splicing at IVS2 654 locus (AID 910; active = well fitted curve in the direction sought with a large enough effect; an effect the other way counts as inactive or inconclusive;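 note: per-well total GFP intensity by laser scanning cytometry after 2-day treatment; % of control where 0% means no effect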); conditions: HeLa EGFP-654 splicing reporter, GFP fluorescence, 48 h; series mostly up to 38.3 µM
How it was run: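 HeLa cells stably carrying EGFP interrupted by mutant beta-globin IVS2-654 intron (CMV-driven) were treated with compound for 2 days at 37C; corrected splicing was scored as total peak GFP intensity per well (488 nm excitation, 500-520 nm emission).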

[12] = Confirmation and Secondary Assay for Modulators of Hemoglobin Beta Chain Splicing at IVS2 705 locus (AID 930; active = well fitted curve in the direction sought with a large enough effect; an effect the other way counts as inactive or inconclusive;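 note: HeLa cells stably expressing the EGFP-705 splicing reporter; GFP fluorescence per well restored by corrected splicing of the IVS2-705 intron in EGFP; % of control where 0% means no effect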); conditions: HeLa EGFP-705 splicing reporter, GFP fluorescence, 48 h; series mostly up to 38.3 µM
How it was run: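 HeLa IVS2-705 EGFP reporter cells, 500/well, compound 2 d at 37C; correct splicing yields fluorescent EGFP. Control: 500 nM antisense PNA. Read-out: total peak GFP intensity.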

[13] = qHTS Assay for Lipid Storage Modulators (AID 1519; calls by dose curve); conditions: Drosophila S3 cells, BODIPY lipid droplet/cell ratio, laser cytometry, cells loaded with oleic acid; for activity change, negative = inhibition: at 57.5 µM (top of the series)
How it was run: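 Cells seeded at 5,000 per well were treated with compounds over a concentration series and loaded with oleic acid (400 uM, as added). Lipid droplet fluorescence (488 nm excitation, 500-530 nm channel) was read by laser-scanning cytometry and normalized to 20 uM Triacsin C.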

[14] = Primary qHTS for small molecule stabilizers of the endoplasmic reticulum resident proteome: Secreted ER Calcium Modulated Protein (SERCaMP) assay (AID 1508630; active = well fitted curve in the direction sought with a large enough effect; an effect the other way counts as inactive or inconclusive; note: % is set by controls: 0 for no effect and ±100 for the full control effect); conditions: SH-SY5Y GLuc-SERCaMP (Gaussia luciferase released on ER calcium loss) secretion, thapsigargin, luminescence; series mostly up to 38.4 µM
How it was run: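 GLuc-SERCaMP-expressing SH-SY5Y cells, pretreated 16 h with compound, are challenged with thapsigargin to empty ER calcium stores; after 4 h, coelenterazine is added directly to the medium and luminescence is imaged.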

[15] = target: Mitogen-activated protein kinase 10 (Mus musculus) (UniProt Q61831); assay: JNK3 AlphaScreen Assay (AID 530); conditions: JNK3 lysate, c-Jun phosphorylation; series mostly up to 57.1 µM
How it was run: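 JNK3 came from HepG2 lysates pre-activated with IL-1beta and TNF-alpha and phosphorylated biotinylated GST-cJun (1-79) at 10 uM ATP, pH 7.6, room temperature. Compounds were titrated. AlphaScreen signal used anti-phospho-cJun (Ser73) antibody.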

[16] = target: Cytochrome P450 2C9 (Homo sapiens) (UniProt P11712); assay: qHTS Assay for Inhibitors and Substrates of Cytochrome P450 2C9 (AID 883; active = well fitted curve in the direction sought with a large enough effect; an effect the other way counts as inactive or inconclusive; note: % is set by controls: 0 for no effect and ±100 for the full control effect; nearly all actives have a fitted effect of over 60% in size); conditions: recombinant CYP2C9, luciferin-H luminescence, 60 min; series mostly up to 57.1 µM
Sequence of Cytochrome P450 2C9 (Homo sapiens) (P11712 whole entry, looked up): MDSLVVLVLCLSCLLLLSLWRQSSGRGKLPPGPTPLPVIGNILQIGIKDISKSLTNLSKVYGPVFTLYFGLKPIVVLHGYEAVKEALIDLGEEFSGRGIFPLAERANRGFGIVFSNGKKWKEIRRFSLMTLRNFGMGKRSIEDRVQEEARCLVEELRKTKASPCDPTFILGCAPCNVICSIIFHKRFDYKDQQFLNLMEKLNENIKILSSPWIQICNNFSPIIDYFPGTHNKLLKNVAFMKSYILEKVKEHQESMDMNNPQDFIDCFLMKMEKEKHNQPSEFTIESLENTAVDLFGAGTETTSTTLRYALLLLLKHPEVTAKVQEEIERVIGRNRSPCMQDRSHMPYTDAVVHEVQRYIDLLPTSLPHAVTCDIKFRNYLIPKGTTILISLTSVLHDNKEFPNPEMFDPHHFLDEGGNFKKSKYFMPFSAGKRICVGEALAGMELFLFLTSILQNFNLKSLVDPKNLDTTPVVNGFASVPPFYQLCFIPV
How it was run: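 Human CYP2C9 (10nM) hydroxylated Luciferin-H (100uM, at its KM) to luciferin in 25mM KPO4. Compound was preincubated 10 min at 37C, then NADPH regeneration started a 60 min reaction at 37C. Luminescence was read after detection reagent, normalized to 57uM sulphaphenazole.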

[17] = target: 3',5'-cyclic-AMP phosphodiesterase 4B (Homo sapiens) (UniProt Q07343); assay: qHTS Assay for Inhibitors of PDE-IV (AID 607; active = well fitted activation curve with a large enough effect in the main read-out, with a control signal flat, not every such curve was filed as active; note: % of control where 0% means no effect); conditions: HEK293 ACTOne CNG channel cells, membrane potential fluorescence; series mostly up to 22.9 µM
Sequence of 3',5'-cyclic-AMP phosphodiesterase 4B (Homo sapiens) (Q07343 whole entry, looked up): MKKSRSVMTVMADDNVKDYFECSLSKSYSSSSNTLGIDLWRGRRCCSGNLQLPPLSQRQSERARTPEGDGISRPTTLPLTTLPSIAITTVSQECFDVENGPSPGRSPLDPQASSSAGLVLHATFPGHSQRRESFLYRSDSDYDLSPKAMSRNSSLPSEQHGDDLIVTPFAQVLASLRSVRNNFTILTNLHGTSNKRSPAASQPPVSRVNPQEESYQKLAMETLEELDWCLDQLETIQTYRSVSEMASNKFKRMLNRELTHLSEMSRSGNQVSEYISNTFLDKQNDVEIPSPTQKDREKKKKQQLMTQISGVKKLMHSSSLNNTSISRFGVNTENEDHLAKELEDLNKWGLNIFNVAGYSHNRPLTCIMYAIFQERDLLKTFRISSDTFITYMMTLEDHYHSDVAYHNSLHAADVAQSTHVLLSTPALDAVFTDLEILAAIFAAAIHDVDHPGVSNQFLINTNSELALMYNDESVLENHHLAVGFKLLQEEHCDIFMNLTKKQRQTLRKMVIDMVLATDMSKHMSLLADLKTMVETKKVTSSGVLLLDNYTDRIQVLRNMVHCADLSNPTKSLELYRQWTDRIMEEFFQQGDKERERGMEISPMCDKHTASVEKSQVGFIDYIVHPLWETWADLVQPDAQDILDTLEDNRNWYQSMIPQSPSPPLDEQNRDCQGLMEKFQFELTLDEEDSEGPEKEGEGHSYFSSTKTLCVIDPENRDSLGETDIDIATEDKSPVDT
How it was run: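 ACTOne HEK293 cells carry a modified cAMP-gated CNG channel and express endogenous PDE4; plated 1000 cells/well, compounds up to 22.9 uM final. Membrane-potential dye fluorescence (ex 535/em 590) was read; parental cells received 10 uM forskolin + 100 uM RO 20-1724.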

[18] = measured here: cell count channel max response
[19] = measured here: lipid channel max response

CN(C)c1ccc(-c2cncnc2NCc2cccs2)cc1
active: Potency [3] 0.398 µM | Potency [8] 0.794 µM | Potency [10] 0.631 µM
4.82%: max response [13, 18]
inactive: Potency [1] > 11.4 µM | activity change, negative = inhibition [2] -15.1% | activity change, negative = inhibition [4] 2.25% | activity, negative = inhibition [5] -0.237% | Potency [6] > 46 µM | Potency [7] > 46 µM | Potency [9] | outcome [11] | outcome [12] | activity change, negative = inhibition [13] 7.98% | Potency [14]
15.4%: max response [13, 19]

CN(C)c1ncc2ncc(=O)n(CCC#N)c2n1
29.8%: max response [13, 19]
inactive: Potency [1] > 11.4 µM | activity change, negative = inhibition [2] -12.7% | activity change, negative = inhibition [4] 3.55% | activity, negative = inhibition [5] -2.2% | Potency [6] > 9.22 µM | Potency [7] > 46 µM | outcome [15] | Potency [16] | activity change, negative = inhibition [13] 2.4% | Potency [14]
25.3%: max response [13, 18]
active: Potency [3] 12.6 µM

COCC(=O)N1CCC2(CC1)CN(C(=O)Nc1cccc(C#N)c1)C2
11%: max response [13, 19]
inactive: Potency [1] > 11.4 µM | activity change, negative = inhibition [2] 12.3% | Potency [3] | activity change, negative = inhibition [4] 9.29% | activity, negative = inhibition [5] 11.7% | Potency [7] > 46 µM | outcome [15] | Potency [17] | activity change, negative = inhibition [13] 1.93% | Potency [14]
8.59%: max response [13, 18]

O=C(Nc1ccccc1)N1CC[C@@]2(CCCN(C(=O)c3ccco3)C2)C1
active: Potency [3] 10 µM
5.04%: max response [13, 18]
7.34%: max response [13, 19]
inactive: Potency [1] > 11.4 µM | activity change, negative = inhibition [2] -6.95% | activity change, negative = inhibition [4] 4.43% | activity, negative = inhibition [5] -3.48% | Potency [7] > 46 µM | outcome [15] | Potency [17] | activity change, negative = inhibition [13] 0.607% | Potency [14]

COC(=O)N1CCC[C@@]2(CCN(C(=O)Nc3cccc(C#N)c3)C2)C1
15.8%: max response [13, 19]
inactive: Potency [1] > 11.4 µM | activity change, negative = inhibition [2] -12.4% | Potency [3] | activity change, negative = inhibition [4] 19.3% | activity, negative = inhibition [5] 6.31% | Potency [7] > 46 µM | outcome [15] | Potency [17] | activity change, negative = inhibition [13] 6.94% | Potency [14]
4.39%: max response [13, 18]

CS(=O)(=O)N1CCC2(CCN(C(=O)Nc3cccc(C#N)c3)CC2)CC1
-10.5%: max response [13, 19]
-15.9%: max response [13, 18]
inactive: Potency [1] > 11.4 µM | activity change, negative = inhibition [2] 2.04% | Potency [3] | activity change, negative = inhibition [4] 16.4% | activity, negative = inhibition [5] -21% | Potency [7] > 46 µM | outcome [15] | Potency [17] | activity change, negative = inhibition [13] 2.84% | Potency [14]

COCC(=O)N1CCC2(CC1)CN(C(=O)Nc1cccc(F)c1)C2
29%: max response [13, 19]
inactive: Potency [1] > 11.4 µM | activity change, negative = inhibition [2] -27.6% | Potency [3] | activity change, negative = inhibition [4] 9.78% | activity, negative = inhibition [5] -2.66% | Potency [7] > 46 µM | outcome [15] | Potency [17] | activity change, negative = inhibition [13] 8.39% | Potency [14]
17.5%: max response [13, 18]

From PubChem BioAssay (NCATS)
